# “And” between values parts separate entries of the source, which are not always exact repeats. Identical values can stand only once. Results filed as inconclusive are left out. For some assays here: Entries with a potency or affinity are not part of this list. The source made the active and inactive calls. Unless noted, how the calls were made is not given here.
# Assays:
# [1] = qHTS Assay for Identifying Gametocytocidal Compounds (AID 743244; active means well fitted curve in the direction sought with a large enough effect; an effect the other way counts as inactive or inconclusive; further: potency means the concentration at half of the fitted maximal effect;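 on max response: on the % scale 0 is the no-effect control and ±100 the full control effect; actives lower the fluorescent signal which means gametocytes are killed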); details: P. falciparum 3D7 stage III-V gametocytes, alamarBlue, 72 h; max response: stronger effect = lower value
# Procedure, shortened: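 P. falciparum 3D7 stage III–V gametocytes (20,000 cells/well) were exposed to compounds for 72 h at 37 °C, 5% CO2. AlamarBlue was then added for 24 h; decreased resorufin fluorescence (Ex 525/Em 598 nm) indicated loss of viability.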
# [2] = Ebola virus entry assay, green fluorescence channel
# [3] = Ebola virus entry assay, blue channel fluorescence
# [4] = Ebola virus entry assay, ratio channel
# [5] = Ebola virus entry assay, reporter ratio channel; AC50: Channel type: primary unless noted; outcome: Channel type: primary unless noted
# [6] = qHTS assay for cell viability of HEK293 cells (AID 743288; active means well fitted curve in the direction sought with a large enough effect; an effect the other way counts as inactive or inconclusive; further: on the % scale 0 is the no-effect control and ±100 the full control effect; nearly all actives have a fitted effect of over 50% in size); details: ATP luminescence (CellTiter-Glo), 18 h; max response: stronger effect = lower value
# Procedure, shortened: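 HEK293 parental, 2,000 cells/well; ≥5 h pre-incubation 37 C; pintool compound addition; 18 h, 37 C; CellTiter-Glo 30 min RT; luminescence read.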
# [7] = qHTS assay for cell viability of the p53RE-bla HCT-116 cell line (AID 743292; active means well fitted curve in the direction sought with a large enough effect; an effect the other way counts as inactive or inconclusive; further: nearly all actives have a fitted effect of over 55% in size; further: potency means the concentration at half of the fitted maximal effect)
# Procedure, shortened: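 Intracellular ATP of p53RE-bla HCT-116 cells measured by luciferase luminescence following 16 h compound incubation at 37 C; DMSO-only wells served as vehicle controls.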
# [8] = qHTS profiling for inhibitors of Plasmodium falciparum (3D7) proliferation (AID 743322);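 further: infected erythrocytes exposed to compound for 72 h before lysis; 100% = DMSO vehicle wells and 0% = 0.29 µM artemisinin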; details: P. falciparum 3D7 proliferation; at 28.7 µM (top of the series)
# Procedure, shortened: (§1)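 Erythrocytes infected with P. falciparum (0.3% parasitemia, 2.5% hematocrit) incubated with compounds 72 h at 37 C, 5% CO2. Lysis with saponin/Triton buffer containing SYBR Green I, overnight at room temperature in the dark; DNA fluorescence (485/535 nm) normalised to 0.29 uM artemisinin and DMSO.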
# [9] = qHTS profiling for inhibitors of Plasmodium falciparum (DD2) proliferation (AID 743323); details: lower = more inhibition; at 28.7 µM (top of the series)
# Procedure, shortened: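 Parasite DNA quantified by SYBR Green fluorescence (ex 485, em 535 nm) after saponin/Triton lysis and overnight dark incubation. Cultures: 0.3% parasitemia, 2.5% hematocrit, 72 h, 37 C; data scaled between DMSO and 0.29 uM artemisinin.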
# [10] = qHTS profiling of the MIPE4 collection as inhibitors of Plasmodium falciparum (3D7) proliferation (AID 743344);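 further: scaled between DMSO vehicle wells and 0.29 µM artemisinin as full inhibition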; details: P. falciparum 3D7 in erythrocytes, SYBR Green DNA fluorescence, 72 h; at 28.5 µM (top of the series) unless noted
# Procedure, shortened: as §1
# [11] = qHTS profiling of the MIPE4 collection as inhibitors of Plasmodium falciparum (DD2) proliferation (AID 743345); details: P. falciparum Dd2 in erythrocytes, SYBR Green DNA, 72 h; at 28.5 µM (top of the series) unless noted
# Procedure, shortened: as §1
# [12] = qHTS profiling of the MIPE4 collection as inhibitors of Plasmodium falciparum (DD2) proliferation (Rep 2) (AID 743346); details: P. falciparum Dd2 in erythrocytes, SYBR Green DNA, 72 h; at 28.5 µM (top of the series) unless noted
# Procedure, shortened: as §1
# [13] = qHTS profiling of the MIPE4 collection as inhibitors of Plasmodium falciparum (HB3) proliferation (AID 743347);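 further: plate controls were DMSO vehicle wells for no effect and artemisinin wells for full effect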; details: P. falciparum HB3 in erythrocytes, SYBR Green DNA, 72 h; at 28.5 µM (top of the series) unless noted
# Procedure, shortened: as §1
# [14] = Ebola virus entry assay, blue channel (ratio component)
# [15] = qHTS profiling for inhibitors of Plasmodium falciparum (HB3) proliferation (AID 743324; active means well fitted curve in the direction sought with a large enough effect; an effect the other way counts as inactive or inconclusive;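 further: 100% = DMSO vehicle wells and 0% = artemisinin-treated control wells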); details: Plasmodium falciparum HB3 blood-stage proliferation; at 28.7 µM (top of the series)
# Procedure, shortened: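 P. falciparum HB3 grown in erythrocytes (0.3% parasitemia, 2.5% hematocrit final) with compound for 72 h at 37 C, 5% CO2. Parasite DNA detected by SYBR Green after saponin/triton lysis overnight; normalized to 0.29 uM artemisinin and DMSO.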
# [16] = Ebola virus entry assay, green channel fluorescence
# Wherever efficacy is given: 0% is about no effect.
compound,measurement,setting,value
C#CCOC(C(=O)OCCN(C)C)(c1ccccc1)c1ccccc1,max response,[1],-0.509% (inactive)
same,efficacy,[2],46% (inactive)
same,AC50,[3],12.6 µM (active)
same,AC50,[4],14.1 µM (active)
same,AC50,[5],14.1 µM (active)
c1ccc2c(c1)Nc1ccccc1S2,Potency,[1],22.4 µM (active) and 28.2 µM (active)
same,max response,[6],-11.4% (inactive) and -9% (inactive)
same,Potency,[7],inactive
same,efficacy,[2],4% (inactive)
same,outcome,[3],inactive
same,outcome,[4],inactive
same,outcome,[5],inactive
CCCN1CCC[C@@H]2Cc3nc(N)ncc3C[C@H]21,max response,[1],3.72% (inactive) and 1.86% (inactive)
same,efficacy,[2],40.4% (inactive)
same,AC50,[3],39.8 µM (active)
same,outcome,[4],inactive
same,AC50,[5],39.8 µM (active)
C=C(C)[C@H]1Cc2c(ccc3c2O[C@@H]2COc4cc(OC)c(OC)cc4[C@@H]2C3=O)O1,max response,[1],2.33% (inactive) and 3.94% (inactive)
same,Potency,[7],inactive
same,remaining parasite growth % (stronger effect = lower value),[8],82.1%
same,"activity, percent of control",[9],97.6%
same,"parasite growth, % of DMSO control",[10],86.6%
same,"parasite growth remaining, % of DMSO control (lower = more inhibition)",[11],94.4%
same,"parasite growth, % of control (lower = inhibition)",[12],35.5%
same,"growth, % of control",[13],90.3%
same,efficacy,[2],120% (inactive)
same,AC50,[3],10 µM (active)
same,AC50,[4],8.91 µM (active)
same,AC50,[5],8.91 µM (active)
O=C1NCN(c2ccccc2)C12CCN(CC1COc3ccccc3O1)CC2 (stereo not given),max response,[1],-1.23% (inactive) and 22.3% (inactive)
same,efficacy,[2],-42.1% (inactive)
same,outcome,[3],inactive
same,outcome,[4],inactive
same,outcome,[5],inactive
same,outcome,[14],inactive
CC(O)(CS(=O)(=O)c1ccc(F)cc1)C(=O)Nc1ccc(C#N)c(C(F)(F)F)c1 (stereo not given),max response,[1],4.22% (inactive) and -26.1% (inactive)
same,remaining parasite growth % (stronger effect = lower value),[8],91.3%
same,"activity, percent of control",[9],89.3%
same,"remaining proliferation (% of control), lower = more inhibition",[15],70.9%
same,"parasite growth, % of DMSO control",[10],61.4%
same,"parasite growth remaining, % of DMSO control (lower = more inhibition)",[11],102%
same,"parasite growth, % of control (lower = inhibition)",[12],64.8%
same,"growth, % of control",[13],81.9%
Cc1ccc2c(c1)C1CN(C)CCC1N2 (stereo not given),max response,[1],-7.38% (inactive)
same,efficacy,[2],62.7% (inactive)
same,AC50,[3],17.8 µM (active)
same,AC50,[4],10 µM (active)
same,AC50,[5],10 µM (active)
O=c1c(O)c(-c2ccc(O)c(O)c2)oc2cc(O)cc(O)c12,max response,[1],43.6% (inactive) and 2.58% (inactive) and 14.8% (inactive)
same,"parasite growth remaining, % of DMSO control (lower = more inhibition)",[11],39%
same,efficacy,[2],-18.8% (inactive)
same,outcome,[3],inactive
same,outcome,[16],inactive
same,outcome,[14],inactive
COC1(CS(=O)c2ccccc2)CCN(CCc2c[nH]c3ccc(F)cc23)CC1 (stereo not given),remaining parasite growth % (stronger effect = lower value),[8],23.6%
same,"activity, percent of control",[9],44.5%
same,"remaining proliferation (% of control), lower = more inhibition",[15],10%
same,"parasite growth, % of DMSO control",[10],36.7%
same,"parasite growth remaining, % of DMSO control (lower = more inhibition)",[11],55.9%
same,"parasite growth, % of control (lower = inhibition)",[12],66.8%
same,"growth, % of control",[13],35.7%
CS(=O)c1ccc(-c2nc(-c3ccc(F)cc3)c(-c3ccncc3)[nH]2)cc1 (stereo not given),remaining parasite growth % (stronger effect = lower value),[8],64.7%
same,"activity, percent of control",[9],56.4%
same,"parasite growth, % of control (lower = inhibition)",[12],30.3% [at 57.5 µM]
Cc1cc(SCc2sc(-c3ccc(C(F)(F)F)c(F)c3)nc2C)ccc1OCC(=O)O,max response,[1],27.5% (inactive)
same,max response,[6],-13% (inactive)
same,Potency,[7],50.1 µM (active)
same,remaining parasite growth % (stronger effect = lower value),[8],101%
same,"activity, percent of control",[9],90.7%
same,"remaining proliferation (% of control), lower = more inhibition",[15],82.6%
same,"parasite growth, % of DMSO control",[10],66.7%
same,"parasite growth remaining, % of DMSO control (lower = more inhibition)",[11],88.1%
same,"parasite growth, % of control (lower = inhibition)",[12],50.9%
same,"growth, % of control",[13],87.4%
COc1cc([C@@H]2c3cc4c(cc3[C@H](O)[C@H]3COC(=O)[C@H]23)OCO4)cc(OC)c1OC,max response,[1],11.4% (inactive)
same,remaining parasite growth % (stronger effect = lower value),[8],68.4% and 104%
same,"activity, percent of control",[9],62.7% and 121%
same,"remaining proliferation (% of control), lower = more inhibition",[15],5.53% and 99%
same,"parasite growth, % of DMSO control",[10],11%
same,"parasite growth remaining, % of DMSO control (lower = more inhibition)",[11],89.6%
same,"growth, % of control",[13],6.71%
same,efficacy,[2],25.2% (inactive)
same,AC50,[3],11.2 µM (active)
same,AC50,[4],5.01 µM (active)
same,AC50,[5],5.01 µM (active)
CN1CC[C@H](c2c(O)cc(O)c3c(=O)cc(-c4ccccc4Cl)oc23)[C@H](O)C1,efficacy,[2],58.1% (inactive)
same,outcome,[3],inactive
same,outcome,[4],inactive
same,outcome,[5],inactive
same,outcome,[14],inactive
C[C@@H]1[C@@H](CC(C[C@H]2O[C@@H]3O[C@]4(C)CC[C@@H]5[C@H](C)CC[C@@H]([C@H]2C)[C@@]35OO4)C[S+](=O)([O-])c2ccc(COC(=O)N(C)C)cc2)O[C@@H]2O[C@]3(C)CC[C@H]4[C@H](C)CC[C@@H]1[C@@]24OO3 (stereo not given in full),Potency,[1],2.3 nM (active)
same,remaining parasite growth % (stronger effect = lower value),[8],-0.6%
same,"activity, percent of control",[9],-0.0428%
same,"remaining proliferation (% of control), lower = more inhibition",[15],0.323%
same,"parasite growth, % of DMSO control",[10],25.5%
same,"parasite growth remaining, % of DMSO control (lower = more inhibition)",[11],6.65%
same,"parasite growth, % of control (lower = inhibition)",[12],23.2%
same,"growth, % of control",[13],20.9%
COc1ccc(C(=O)c2c(C)n(CCN3CCOCC3)c3ccccc23)cc1,max response,[1],6.23% (inactive) and 9.75% (inactive)
same,remaining parasite growth % (stronger effect = lower value),[8],111%
same,"activity, percent of control",[9],102%
same,"remaining proliferation (% of control), lower = more inhibition",[15],94.6%
same,"parasite growth, % of DMSO control",[10],90.6%
same,"parasite growth remaining, % of DMSO control (lower = more inhibition)",[11],95.8%
same,"parasite growth, % of control (lower = inhibition)",[12],66.9%
same,"growth, % of control",[13],93.4%
same,efficacy,[2],-40.9% (inactive)
same,AC50,[3],39.8 µM (active)
same,outcome,[4],inactive
same,AC50,[5],35.5 µM (active)

# Source: PubChem BioAssay (NCATS)
